Bioassay records deposited in PubChem BioAssay by National Center for Advancing Translational Sciences (NCATS).
NS1 function inh: qHTS Assay for Inhibitors of Influenza NS1 Protein Function. Potency, µM (highest dose often 46.1 µM), for inactives: at the highest dose activity, positive = more growth. 270,000 tested, 0.4% active; calls by dose curve; further: potency means the concentration at half of the fitted maximal effect; actives are rising curves; nearly all actives have a fitted effect of over 50% in size
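S. cerevisiae expressing influenza A NS1, grown in glucose, washed, then diluted 1:100 into pH 6.0 -URA galactose medium with 23 nl compound. Growth recovery read as OD600; NS1-free strain serves as control.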
AmpC inh detg: qHTS Inhibitors of AmpC Beta-Lactamase (assay with detergent); P00811; AmpC hydrolysis of nitrocefin, absorbance 480 nm, 0.01% Triton; Potency, µM (series often up to 114 µM), for inactives: at the top dose activity change, negative = inhibition, hits mostly inhibitors; 370,000 tested, 0.041% active; AID 485294, 2010;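 further: potency means the concentration at half of the fitted maximal effect; 0% = no-compound wells and -100% = no-enzyme wells; nearly all actives have a fitted effect of over 25% in size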
Target sequence (P00811 whole entry, looked up): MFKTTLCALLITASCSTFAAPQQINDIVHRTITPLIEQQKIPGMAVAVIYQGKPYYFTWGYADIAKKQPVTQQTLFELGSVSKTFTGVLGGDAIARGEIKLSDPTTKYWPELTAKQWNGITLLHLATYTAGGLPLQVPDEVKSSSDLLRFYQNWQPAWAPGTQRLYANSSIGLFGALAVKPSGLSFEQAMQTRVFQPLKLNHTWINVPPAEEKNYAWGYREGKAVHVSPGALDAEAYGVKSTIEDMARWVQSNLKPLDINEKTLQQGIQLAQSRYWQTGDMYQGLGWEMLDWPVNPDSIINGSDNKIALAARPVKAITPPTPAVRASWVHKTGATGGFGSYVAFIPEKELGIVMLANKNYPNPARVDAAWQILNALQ
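AmpC (5.3 nM in the dispensed reagent) in 20 mM phosphate pH 7.0 with 0.01% (detergent screen) or 0.0001% Triton X-100 was preincubated with compounds for 15 min at room temperature. Nitrocefin was then added from an 800 uM solution, and hydrolysis was followed at 480 nm.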
Shiga toxin inh: A qHTS for Small Molecule Inhibitors of Shiga Toxin; AID 2315, 2010; 290,000 tested, 9.2% active; Vero cells, Shiga toxin protein synthesis inhibition reporter; inhibition, % at 38.7 µM; in the data active means inhibition mostly above about 28%, no sharp cut-off; inactive means mostly below about 43%; further: 0% is about no effect
CHX counter: Cycloheximide Counterscreen for Small Molecule Inhibitors of Shiga Toxin. cell reporter, cycloheximide protein synthesis inhibition counterscreen. max response, %. 300,000 tested, 12% active; in the data active means max response mostly above about 13%, no sharp cut-off; inactive means mostly below about 14%; further: read at 38.3 µM for the half of the compounds with a filed dose; 0% is about no effect
AmpC inh no detg: qHTS Inhibitors of AmpC Beta-Lactamase (assay without detergent). P00811. AmpC nitrocefin hydrolysis, absorbance 480 nm, 0.0001% Triton. Potency, µM (titrated, usually from 57.1 µM), for inactives: at the top dose activity change, negative = inhibition, most hits filed as inhibitors. 330,000 tested, 0.52% active;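 further: potency means the concentration at half of the fitted maximal effect; plate controls were no compound for no effect and no enzyme for full effect; nearly all actives have a fitted effect of over 20% in size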
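20 mM phosphate pH 7.0 + 0.01% (detergent screen) or 0.0001% Triton X-100; 5.3 nM AmpC reagent; cpd preinc 15 min RT; nitrocefin (800 uM stock) to start; A480 q20 s × 4 min; Activity was normalised to no-enzyme and no-compound control wells.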
Starred values were filed as active, the others as inactive; ? = inconclusive; · = no result shown; + = active, no number; [ ] = another dose, or the depositor's remark. Many of the other results were omitted from the sample, so hits are more common in it than they were. Unless noted, the call rests on the fitted dose curve; in most records, active means well fitted curve in the direction sought with a large enough effect; inconclusive means small, poorly fitted or top-dose-only effect, or another doubt; inactive means no such curve, though single readings can be large; an effect the other way counts as inactive or inconclusive.

SMILES | NS1 function inh | AmpC inh detg | Shiga toxin inh | CHX counter | AmpC inh no detg
CCOc1cc(/C=C2/C(=N)N3C(=NC2=O)SN=C3S(C)(=O)=O)ccc1OS(=O)(=O)c1ccccc1 | 16.7% | 1.1% | -1.6 | -0.6 | -39.1%
Oc1cccc(/C=N/N=C/c2cccc(O)c2O)c1O | -64.6% | -11.8% | 18.0 | 30.2* | -16.8%
O=C(CCCc1c[nH]c2ccccc12)N[C@@H](Cc1c[nH]c2ccccc12)C(=O)O | 5.3% | -8.8% | 1.0 | 0.7 | -13.2%
Oc1ccc2cccnc2c1 | 2.8% | -12.4% | -8.3 | -1.6 | -13.1%
CCCC(=O)c1ccc(N2CCN(C(=O)c3cccs3)CC2)c(F)c1 | -9.0% | 0.8% | 30.4 | 9.6 | 8.2%
C=CCSc1nc(N)c2c3c(sc2n1)CN(C)CC3 | 2.4% | -0.4% | 12.3 | 21.3* | -17.1%
COc1ccc(C(=O)N2CCN(c3ccccc3Cl)CC2)cc1S(=O)(=O)NC1CC1 | · | -2.1% | · | · | 153.1%
O=C(Nc1nnc(-c2ccc(F)cc2)s1)c1ccco1 | -14.3% | -16.2% | 33.8 | 8.7 | -12.0%
Cc1nn(-c2ccc(N3CCCC3)nn2)c(C)c1CCC(=O)NCc1ccc(F)cc1 | · | 17.3% | · | · | ·
COc1ccc(S(=O)(=O)N(CCc2ccccc2)CC(=O)Nc2ccc(C)c(C)c2)cc1OC | · | 21.3% | · | · | ·
CC(=NCCO)c1c(O)n(C2CCCCC2)c(=O)[nH]c1=O | -12.8% | -7.3% | 36.0 | 22.1 | -8.8%
CN1CCc2c1nc1ccccc1c2N=C1CCCN1Cc1ccccc1 | -20.0% | -3.7% | -11.1 | -1.9 | 42.4%
CCOc1ccccc1N(C)C(=O)Cn1cnc2onc(-c3ccc(F)cc3)c2c1=O | · | 18.9% | · | · | ·
Nc1[nH]n(-c2ccccc2)c(=O)c1N=Nc1ccc2c(c1)OCCO2 | -5.0% | -4.9% | 59.1* | 33.4* | 11.5%
CSc1ncc(Cl)c(C(=O)N(Cc2ccccc2Cl)C2CCS(=O)(=O)C2)n1 (stereo not drawn) | · | 11.2% | · | · | ·
Cc1cc(C)nc(Nc2n[nH]c(-c3ccccc3C)n2)n1 | -2.0% | -3.5% | 100.3* | 42.1* | -21.3%
O=C1CCC(=O)N1c1cccc(-c2nc3ccccc3o2)c1 | -10.5% | ? | 43.4 | 7.4 | 5.4%
COc1cc(C(=O)Nc2cccc(OCc3cc(=O)n4c(C)csc4n3)c2)cc(OC)c1OC | · | -0.8% | · | · | ·
CCCn1nc([N+](=O)[O-])c(C(C#N)c2nc3ccccc3s2)c(Cl)c1=O (stereo not drawn) | -60.8% | -11.1% | -23.9 | -0.9 | 14.1µM*
Cc1ccc(C(=O)CCC(=O)OCC(=O)NNC(=O)c2ccccc2Cl)cc1 | · | -13.4% | · | · | 0.0%
Cc1cc(Cl)c2oc(C(=O)N(C)Cc3ccon3)c(C)c2c1 | -34.0% | -4.1% | 95.0* | 48.4* | 56.9%
CC(C)(C)NC(=O)CSc1ncnc2c1cnn2-c1ccccc1 | 2.3% | -0.5% | 32.0 | 29.6* | -7.7%
CCc1ccc2oc(C(=O)Nc3cccc(Cl)c3C)cc(=O)c2c1 | · | 1.1% | · | · | ·
CCN(CC)CCOC(=O)c1ccc(N/C=C(/C#N)c2nc(-c3ccc4c(c3)OCO4)cs2)cc1 | 19.1% | -0.9% | 24.7 | 30.8* | 90.3%
O=C(Nc1nnc(S(=O)(=O)N2CCN(c3ccc(F)cc3)CC2)s1)c1ccco1 | -1.5% | -0.1% | -7.3 | -9.1 | -21.9%
SMILES | NS1 function inh | AmpC inh detg | Shiga toxin inh | CHX counter | AmpC inh no detg
C/C(=N/NC(=O)c1cc(C2CC2)[nH]n1)c1cccs1 | -5.4% | 2.4% | 5.1 | 24.8* | -15.0%
Cc1ccc(SCc2nc(-c3cccnc3)no2)cc1 | -12.9% | ? | 53.2* | 21.3* | -10.4%
COc1ccc(CC(=O)NCc2ccc3c(c2)OCO3)cc1 | -14.0% | -0.7% | -5.8 | 1.3 | -17.2%
N/C(COc1ccccc1)=N\NS(=O)(=O)c1ccccc1 | 8.2% | 1.3% | 4.1 | -2.0 | 0.159µM*
O=C(COc1ccc2ccccc2c1Br)N1CCCC1 | -14.0% | -2.6% | 34.6 | 41.9* | 53.4%
CC(=O)N1CCN(C(=O)c2ccc(Cl)c(S(=O)(=O)N3CCCCCC3)c2)CC1 | · | -0.4% | · | · | 10.0%
Cc1nn(CC(=O)NCCc2ccc(Cl)cc2)c(=O)c2cc3cc(F)ccc3n12 | · | 19.6% | · | · | ·
Cc1ccccc1OCC(=O)N1CCC(c2nc3ccccc3s2)CC1 | · | 2.9% | · | · | ·
Oc1cccc(/C=N/Nc2ncnc3c2ncn3Cc2ccccc2)c1 | 10.3% | 2.3% | 53.0* | 18.1* | -51.5%
COc1cc(NC(=O)CSc2nncn2C)c(C)cc1[N+](=O)[O-] | · | -7.0% | 17.5 | 10.0 | -20.1%
CCc1ccc(O)c(N=Cc2ccccc2O)c1 | -9.5% | ? | 71.0* | 14.8* | -23.3%
COc1ccc(CNC(=O)N2CCc3ccccc3C2)cc1 | -8.6% | 10.4% | 58.3* | 15.8* | -14.8%
CCN(CC)c1ccc2cc(-c3nc4ccccc4[nH]3)c(=O)oc2c1 | -2.9% | 0.3% | 81.5* | 49.2* | -27.3%
CCOC(=O)c1c(C)nc2c3ccccc3ccn12 | -46.4% | -10.3% | 36.8* | 32.0* | 21.2%
C=CCN(CC=C)CCOc1ccc(OC(C)C)cc1 | · | ? | 83.8* | 17.8* | 7.9%
CCC(=O)Nc1cccc(NC(=O)c2cc3ccccc3o2)c1 | -38.1% | -16.2% | 99.6* | 45.0* | -32.2%
COc1ccc2c(C)cc3n[nH]c(=S)n3c2c1 | 0.5% | -0.7% | 14.1 | 3.7 | -17.0%
CCOC(=O)CC(NC(=O)Cn1nnc(-c2ccccc2)n1)c1ccc(OC)cc1 (stereo not drawn) | · | 0.3% | 12.8 | 24.7* | -3.4%
COC(=O)N/N=C/c1cc(N=Nc2ccccc2)ccc1O | -2.8% | -1.1% | 47.4 | 24.8* | 21.4%
Cc1cccc(Cn2ncc(Cl)c(Cl)c2=O)c1 | -43.4% | -2.2% | 31.8 | 23.7* | -9.1%
CN(C)c1ccc([C@@H]2[C@@H]([N+](=O)[O-])[C@H]3C=Cc4ccccc4N3[C@H]2C(=O)c2ccc(Cl)cc2)cc1 | 23.2% | -10.0% | 21.6* | 21.4* | -56.7%
Cc1c(/C=C/C(=O)c2ccccc2O)cnn1C | -9.1% | ? | + | 71.2* | -27.5%
COc1cc(-c2nc3cnccn3c2Nc2ccc(C(C)C)cc2)ccc1O | 13.7% | 0.5% | 73.1* | 28.8* | -20.9%
CC1(C)CNC(=O)c2sc(N3CCCCC3)nc2C1 | -1.3% | -1.8% | 55.9 | 23.2* | -22.8%
NNc1nc2ccc(Cl)cc2s1 | -2.3% | 4.2% | 83.3* | 41.7* | -19.7%
SMILES | NS1 function inh | AmpC inh detg | Shiga toxin inh | CHX counter | AmpC inh no detg
COc1cc(/C=N/N=C2/NC(=O)C(Cc3ccccc3)S2)ccc1O (stereo not drawn) | · | 4.8% | 99.4* | 33.3* | -58.8%
COc1ccc(C/C(C)=N\NC(=O)c2c[nH]c3ccccc23)cc1OC | 1.3% | 2.1% | 71.2* | 28.8* | -39.0%
O=C(CSc1ccc(-c2ccccn2)nn1)N1CCCC1 | · | 2.6% | 42.9 | 25.4* | -17.3%
O=C1c2ccccc2C(=O)c2c1cccc2N1CCOCC1 | -101.4% | -12.9% | 78.7* | 27.4* | -4.2%
C/C(=N\NC(=O)c1ccccc1N)c1ccc(NC(=O)Cc2ccccc2)cc1 | -0.7% | -8.7% | 65.4* | 36.3* | -28.2%
CCc1ccc(-c2nnn(CCC#N)n2)cc1 | · | -11.4% | 39.5* | 29.5* | 0.0%[11.4 µM]
CCN(C[C@H]1N[C@@](Cc2ccccc2)(C(=O)OC)[C@H]2C(=O)N(C)C(=O)[C@@H]12)C(=O)COC | · | · | · | · | -10.8%
COc1ccc2c(c1)C(=NNc1ccc(C(=O)O)cc1)c1cc(OC)ccc1-2 | 11.4% | -7.4% | 43.1 | 9.4 | -1.2%
